Only some compounds are listed: those with a hit (about 21% of all), similar ones and a draw of the others.
Pf growth 96h – P. falciparum growth inhibition at 96 hours | P. falciparum luciferase reporter growth, 96 h | Potency, µM (top dose mostly 28.7 µM), hits mostly inhibitors | 320,000 compounds, 6.9% hits | AID 504834; active = well fitted inhibition curve with a large enough effect; inconclusive = small, poorly fitted or top-dose-only effect, or another doubt; inactive = no such curve, though single readings can be large or run the other way
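Two-generation exposure (96 h) targets delayed-death phenotype. Reporter parasites carrying integrated firefly luciferase, in red cells at 2% hematocrit and 0.05% parasitemia final, kept at 37 C, 5% CO2; luminescence loss indicates inhibition.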
Pf growth 48h – inhibits P. falciparum growth in the first generation, 48 h; 310,000 compounds, 5.9% hits; Potency, µM (top dose mostly 28.7 µM), usual class: inhibitors; P. falciparum luciferase growth in erythrocytes, 48 h; active = well fitted inhibition curve with a large enough effect; inconclusive = small, poorly fitted or top-dose-only effect, or another doubt; inactive = no such curve, though single readings can be large or run the other way
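Luciferase-expressing P. falciparum in infected erythrocytes (2% hematocrit, 0.1% parasitemia final) in RPMI 1640/0.5% Albumax were exposed to compound for 48 hours at 37 C, 5% CO2; growth read as luminescence.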
CHX counter – counter-screen hit for Shiga toxin inhibitors, cycloheximide; max response, %; cell reporter, cycloheximide protein synthesis inhibition counterscreen; 300,000 compounds, 12% hits; in the data active = max response mostly above about 13%, no sharp cut-off; inactive = mostly below about 14%; also: read at 38.3 µM for the half of the compounds with a filed dose
Shiga toxin inh – inhibitors of Shiga toxin in Vero cells; Vero cells, Shiga toxin protein synthesis inhibition reporter; inhibition, % at 38.7 µM; 290,000 compounds, 9.2% hits; AID 2315; in the data active = inhibition mostly above about 28%, no sharp cut-off; inactive = mostly below about 43%
SARS PLP yeast – inhibitors of SARS-CoV papain-like protease in yeast. S. cerevisiae expressing SARS-CoV PLpro, growth rescue. Potency, µM (series often up to 32.9 µM), usual class: activators. 330,000 compounds, 0.19% hits. AID 485353; also: nearly all actives have a fitted effect of over 55% in size
NS1 inh – inhibitors of influenza NS1 protein function; Potency, µM (series often up to 46.1 µM); 270,000 compounds, 0.4% hits; also: actives are rising curves; nearly all actives have a fitted effect of over 50% in size
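Compounds were scored for reversing the slow growth caused by influenza A NS1 in S. cerevisiae, measured by optical density at 600 nm. Assay medium contained 2% galactose at pH 6.0; NS1-free yeast of the same strain were the positive control.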
A number is an active result; i = inactive; ? = inconclusive; nt = no result shown; + = active, no number; [ ] = remark or other dose. Unless noted, calls follow the shape of the full dose curve.

SMILES	Pf growth 96h	Pf growth 48h	CHX counter	Shiga toxin inh	SARS PLP yeast	NS1 inh
CCOc1cc(/C=C2\SC(=S)N(Nc3ccccc3)C2=O)ccc1O	i	i	55.3	62.1	i	i
O=C(OOC(=O)c1ccccc1)c1ccccc1	i	i	i	i	nt	nt
COc1ccccc1C(=O)Nc1cc(C)on1	i	i	45	nt	i	i
CCOc1ccc(S(=O)(=O)N2CCC(C(=O)NCc3ccco3)CC2)cc1C	1.9µM	?	i	i	i	i
CC(=O)c1cccc(OCc2cc(C(=O)N3CCSCC3)no2)c1	?	i	48	150	?	i
CC(Sc1n[nH]c(-c2ccccc2)n1)C(=O)c1c(N)n(C)c(=O)n(C)c1=O (stereo unspecified)	i	i	nt	nt	i	nt
NC(=O)c1cc([N+](=O)[O-])ccc1NCCc1ccccc1	13µM	i	+	i	i	i
O=c1c2cc(N3CCOCC3)ccc2[nH]c(=S)n1CC1CCCO1 (stereo unspecified)	i	i	i	54	i	i
O=C(COc1ccccc1)NCC1(N2CCCCC2)CCCCC1	?	i	i	i	i	i
CN(C(=O)c1cc2c(=O)n3ccccc3nc2n1C)C1CCCCC1	i	i	62.3	105.4	i	i
FC(F)(F)c1ccc(-c2noc(-c3ccccc3)c2I)cc1	nt	nt	45.9	+	nt	nt
CCOc1ccc(CN(CCO)CCO)cc1[N+](=O)[O-]	i	i	i	i	i	i
Nc1cc(C(=O)O)ccc1Nc1ccccc1	i	i	i	i	i	i
Cc1cc(=O)[nH]c(N/N=C/c2ccc(C)o2)n1	i	i	i	i	?	i
CC(C)Oc1ccc(/C(O)=C2/C(=O)C(=O)N(CCN(C)C)C2c2cccs2)cc1 (stereo unspecified)	?	i	18	74	i	i
COc1cc(-c2cc(C(=O)Nc3nc4ccccc4s3)c3ccccc3n2)cc(OC)c1OC	i	i	18	i	i	i
CN1/C(=C\C(=O)Nc2cccnc2)c2ccccc2CC1(C)C	5.86µM	?	i	i	i	i
CCc1cccc(CC)c1NC(=S)NCCc1c(C)[nH]c2ccc(C)cc12	10µM	?	i	i	?	?
Cc1ccccc1Cn1cc(NC(=O)c2nn(C)cc2Cl)cn1	i	i	i	28	i	i
CCc1ccc(/C=C2\Oc3cc(OS(C)(=O)=O)ccc3C2=O)cc1	i	i	14.1	i	i	i
Cc1sc2nc(CSC(C)C(=O)Nc3ccc(Cl)cn3)[nH]c(=O)c2c1C (stereo unspecified)	i	i	nt	nt	i	nt
CC(CCc1ccccc1)NC(=O)c1ccc(NC(=O)c2cccc(Br)c2)cc1 (stereo unspecified)	9.28µM	14.7µM	i	i	i	i
CS(=O)(=O)N(Cc1ccccc1)c1ccc(C(=O)N2CCN(c3cccc(Cl)c3)CC2)cc1	nt	?	22.1	i	i	i
CC(=O)c1ccc(NC(=S)Nc2ccc3cn[nH]c3c2)cc1	i	i	i	i	i	nt
Cc1cc(NC(=O)C2CCCCC2C(=O)O)ccc1NC(=O)c1ccccc1 (stereo unspecified)	i	i	i	i	i	i
SMILES	Pf growth 96h	Pf growth 48h	CHX counter	Shiga toxin inh	SARS PLP yeast	NS1 inh
BrC(/C=N/N1CCN(Cc2ccccc2)CC1)=C/c1ccccc1	i	i	i	i	i	i
COc1ccc(C2CC(=O)Oc3c(C(CCN4CCCCC4)c4ccc(N(C)C)cc4)c(OC)cc(OC)c32)cc1 (stereo unspecified)	9.3µM	?	i	i	i	i
O=C(COC(=O)c1cccs1)NCC1CCCCC1	i	i	20	i	i	nt
C=C1OC(CO)(n2cnc3c(N)ncnc32)C(O)C1O (stereo unspecified)	nt	nt	i	i	nt	nt
S=C(Nc1ccc2nsnc2c1)N1CCCC1	i	?	46	89	i	i
COc1cccc(C2NC(=O)NC(O)(C(F)(F)F)C2C(=O)c2cccnc2)c1OC (stereo unspecified)	nt	?	i	i	i	i
COc1ccc(/C(C)=N\NC(=O)CSc2nnc(C)s2)cc1	?	i	i	i	i	i
CCCCCCCCOC(=O)C[N+](C)(C)C/C=C(/C)Cl	4.15µM	2.62µM	i	i	i	i
CCOc1ccc(S(=O)(=O)N2CCCC(C(=O)NCc3ccco3)C2)cc1 (stereo unspecified)	i	i	i	i	i	i
Cc1nc(NC2=NCN(Cc3ccccc3)CN2)nc2ccccc12	i	?	i	i	i	i
CCCCCCCCCCCCCCCCOC[C@H](COP(=O)([O-])OCC[N+](C)(C)C)OC(=O)CCCCCCCC(=O)O	nt	nt	i	i	nt	nt
c1ccc2[nH]c(SCCN3CCOCC3)nc2c1	i	nt	20	i	i	i
COc1ccc(CCNC(=O)CC2SC(=NCCc3ccccc3)NC2=O)cc1 (stereo unspecified)	?	i	i	i	i	i
CC(=O)NC(c1cc(Cl)c2cccnc2c1O)C(C)C (stereo unspecified)	10µM	3.7µM	nt	nt	i	nt
COc1cc(C2NC(=O)NC(C)=C2C(=O)OC2CCCCC2)cc(Br)c1O (stereo unspecified)	13µM	nt	i	i	i	i
O=Cc1ccccc1OCCOc1ccc([N+](=O)[O-])cc1	?	i	26	i	i	nt
COCCNC(=O)c1ccc(NS(C)(=O)=O)cc1	nt	i	i	i	i	i
CCN1C(=O)[C@@H]2[C@@H](c3ccc(-c4ccc(OC)cc4)cc3)N3CCCC[C@@]3(C(=O)OC)[C@@H]2C1=O	5.2µM	10µM	nt	nt	i	nt
CC1(c2ccccn2)Nc2ccccc2-c2nc3ccccc3n21 (stereo unspecified)	i[5.75 µM]	1.7µM	i	i	i	i
C=CCN1C=C2C(=O)C(C)(OC(=O)CCC(=O)OC)C(=O)C=C2C=C1C1CC1 (stereo unspecified)	2.6µM	7.4µM	i	i	i	i
O=C(Nc1ccc2oc(-c3ccccc3Cl)nc2c1)c1cncc(Br)c1	i	i	65.8	70.7	i	i
O=C(Nc1ccnn1C1CCN(Cc2ccc(O)c(Cl)c2)CC1)C1CCCC1	?	2.1µM	i	i	i	i
COc1ccccc1CNC(=O)Cn1cccc1C(=O)c1ccccc1C	i	i	43	46	i	i
CC(C)(CS(=O)(=O)[O-])NC(=O)CC[N+](C)(C)CCO	i	i	i	i	i	i
CCOC(=O)C1CCN(C(=O)CCCOc2ccccc2)CC1	nt	i	36	64	i	i
SMILES	Pf growth 96h	Pf growth 48h	CHX counter	Shiga toxin inh	SARS PLP yeast	NS1 inh
Cc1nc(SCC(=O)NCC2CCCO2)c2c3c(sc2n1)CCCC3 (stereo unspecified)	i	i	i	i	i	i
O=C(Cc1cccs1)NCCN1CCOCC1	4.15µM	i	i	i	i	i
N=C1c2ccccc2CN1c1cccc([N+](=O)[O-])c1	i	i	i	i	i	i
Cc1ccc(/C=N/N2CCN(Cc3cccc4ccccc34)CC2)s1	i	i	i	i	i	i
O=C(CSc1ncc(-c2ccccc2)n1CC1CCCO1)N1CCCCC1 (stereo unspecified)	?	?	i	i	i	i
COc1cccc(NC(=O)CN(C)C(=O)c2ccccc2OCC(=O)Nc2cccc(C(F)(F)F)c2)c1	i	i	nt	nt	i	nt
Nc1ncnc2c1ncn2[C@@H]1O[C@H](CNC(=O)[C@@H]2C[C@H](F)CN2)[C@@H](O)[C@H]1O	nt	nt	nt	nt	i	nt
O=C(O)c1ccccc1C(=O)NC1Cc2ccccc2C1	i	i	i	i	i	i
Cc1ccc2nc(N/N=C/c3ccccc3F)nc(-c3ccccc3)c2c1	?	i	i	i	i	i
CCOc1ccccc1N1CCN(C(=O)/C=C/c2cccc([N+](=O)[O-])c2)CC1	?	i	i	i	i	i
COc1ccc(N2C(=NC(=O)C3CCCCC3)SC3CS(=O)(=O)CC32)c(OC)c1 (stereo unspecified)	?	i	i	i	i	i

Compound activity from PubChem BioAssay.
